Experimental data published in the supplement of paper PMC6555819.

Assays:
Experiment in all cases: PBM binding z-score (relative to random genomic background probes); higher = stronger binding; sequences stand for … in GC…GCGATTGACAGCGTAGAATGAAGG
[1] = tested on: FXR:RXRa (NR concentration 270 nM, RXRa partner concentration 90 nM)
In short: (§1)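 Each nuclear receptor dimer, without ligand, was incubated for 1 h on custom Agilent 4×180K protein-binding microarrays. Binding was detected with antibodies against each partner (one per run), and scanned fluorescence was regression-normalized. The binding z-scores are referenced to random human genomic background probes.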

[2] = tested on: LXRa:RXRa (NR concentration 270 nM, RXRa partner concentration 90 nM)
In short: as §1

[3] = tested on: LXRa homodimer (NR concentration 270 nM)
In short: as §1

[4] = tested on: LXRb:RXRa (NR concentration 270 nM, RXRa partner concentration 90 nM)
In short: as §1

[5] = tested on: LXRb homodimer (NR concentration 270 nM)
In short: as §1

[6] = tested on: PPARa:RXRa (NR concentration 270 nM, RXRa partner concentration 90 nM)
In short: as §1

[7] = tested on: PPARg:RXRa (NR concentration 180 nM, RXRa partner concentration 90 nM)
In short: as §1

[8] = tested on: PPARg:RXRa 270nM:90nM, anti-RXR (NR concentration 270 nM, RXRa partner concentration 90 nM)
In short: as §1

[9] = tested on: PPARg:RXRa 30nM:10nM, anti-RXR (NR concentration 30 nM, RXRa partner concentration 10 nM)
In short: as §1

[10] = tested on: PPARg:RXRa 90nM:30nM, anti-RXR (NR concentration 90 nM, RXRa partner concentration 30 nM)
In short: as §1

Sequence	PBM binding z-score [1]	PBM binding z-score [2]	PBM binding z-score [3]	PBM binding z-score [4]	PBM binding z-score [5]	PBM binding z-score [6]	PBM binding z-score [7]	PBM binding z-score [8]	PBM binding z-score [9]	PBM binding z-score [10]
CCTTACGGGTCAAGGTTATATCACGGGTGGTACG	5.41	3.89	0.787	3.34	0.134	4.99	4.26	4.7	1.6	3.52
CCGACGGGGGCAAGGTTACCATAACGCACAGCCA	3.14	3.01	0.301	4.21	3.34	3.96	2.74	3.36	1.37	2.84
TAGCCTAGGTCACGGGCCAGTATACCACGCGAAC	5.68	4.12	0.223	3.33	-0.137	5.41	5.67	4.7	1.91	3.23
GCTGCTAGGTCAACTGAAGGTCAGCTAAAGCTCG	5.14	4.92	4.01	3.69	0.218	4.26	3.73	4.61	1.03	3.19
CGAACTATGTCACCAGGACAGTGAAGAGGTTGGA	0.32	0.0175	-0.0452	-0.257	-0.182	1.17	1.5	1.26	0.318	0.775
CGAACTAGGTCAACGGACAGTGAAAGGCGACGTA	3.7	2.16	-0.117	1.22	-0.431	4.75	8.09	6.86	4.42	6.52
CCTAGTTGGTCAAGGTAACACACGCTATAGGTAC	0.638	0.459	0.594	0.713	0.295	0.749	1.08	1.32	0.57	0.891
CGAACTAGGTCAGCAGGACAGTGAAGAGGTTGGA	1.24	0.718	-0.103	0.384	-0.892	3.76	5.96	5.16	2.12	4.13
CGAACTAGGTCATCGAGGACAGTGAATACATTGA	4.22	2.59	0.3	1.9	-0.0709	4.86	7.79	6.42	4.26	6.2
CGAACTAGGCCAAAGGACAGTGAAAGGCGACGTA	-0.669	-0.893	-0.542	-0.756	-1.2	2.97	6.79	6.81	5.3	7.2
ATATGTAGGTTAGGGACATTCAGAAAGTAGGGAA	0.703	0.638	0.29	0.442	0.526	2.39	3.98	2.82	1.2	2.33
CGAACTAGGTCAAAGAACAGTGAAAGGCGACGTA	3.3	1.96	-0.252	1.43	-0.259	4.66	8.35	7.08	5.63	7.35
AATACAGGGTCATTAGGCCAGAGTAGGTACGAAT	7.31	5.48	2.17	4.27	1.52	5.58	6.71	5.91	2.62	4.89
TCTCGGAGGACACGAAAGGTCAGTGCTCGACATC	2.42	3.37	3.24	2.99	-0.000616	2.99	0.746	2.29	2.43	2.19
CGAACTAGGTCACCAGGACAGTGTAGAGGTTGGA	4.04	2.35	-0.0613	1.77	-0.589	5.08	8.54	6.85	4.68	6.46
CCTACTGGGCCAAAAATGTCATTGATGCCGATAA	-0.451	-0.771	-0.332	-0.343	-0.655	0.13	0.537	0.911	-0.0652	0.391
ATATGTAGGTAAGGGTCATTCAGAAAGTAGGGAA	4.33	4.17	1.56	4.24	1.45	5.52	7.89	6.82	4.58	6.85
ATATGTAGGTTAGGGTCATTCAGAAAGTAGGGAA	5.09	4.43	1.52	4.66	1.62	5.61	7.97	6.68	4.41	6.43
CAAACTAGGTCAAGAGGTCAAACTCCGCTTCCCG	7.36	6.74	6.8	5.98	2.74	6.77	10.1	8.55	7.7	9.09
TAGCCTAGGTCATGCGGGCCAGCATAGTGTCGGC	3.77	3	0.115	1.37	-0.19	3.4	2.11	2.55	0.274	1.49
AAATGTAGGTTAGGGTCATTCAGAAAGTAGGGAA	5.35	4.2	1.68	4.67	1.5	5.81	8.25	6.63	5.16	6.92
CTCGAAAGGTCGGTTGAGGTCAGTATACGGATAA	5.06	5.23	1.74	3.81	0.351	3.83	1.26	2.17	0.448	1.75
TTACCAAGGTTAAAGGTCGTTGATGCACGCCTTG	4.98	5.1	1.51	4.06	0.439	5.64	7.98	8.34	8.79	8.95
CGAACTTGGTCAAAGGACAGTGAAAGGCGACGTA	-0.082	-0.109	-0.799	-0.227	-0.688	1.25	3.15	4.34	2.21	4.07
CGAACTAGGTCACCACGACAGTGAAGAGGTTGGA	4.13	2.41	0.318	1.87	-0.171	5.18	8.44	7.14	4.87	6.86

Sequence	PBM binding z-score [1]	PBM binding z-score [2]	PBM binding z-score [3]	PBM binding z-score [4]	PBM binding z-score [5]	PBM binding z-score [6]	PBM binding z-score [7]	PBM binding z-score [8]	PBM binding z-score [9]	PBM binding z-score [10]
GCTGCAAGGTCAACTGATGGTCAGCTAAAGCTCG	7.53	5.93	0.917	4.54	1.33	5.97	4.81	5.67	1.77	3.97
ATATGTAGGTTACGGTCATTCAGAAAGTAGGGAA	2.04	2.49	1.64	1.74	1.02	4.35	7.06	5.67	3.24	5.02
CGTCAAAGTTCACCTAAGGTAACGTAAAGCACGC	6.94	6.74	3.99	4.24	1.27	5.11	5.63	5.75	2.48	4.52
CCTCGGAGGACAACCGGAGGTCAGAGCTGCCAGA	1.26	2.64	2.71	1.52	-0.532	1.78	0.316	0.642	-0.954	0.0511
AGATGTAGGTTAGGGTCATTCAGAAAGTAGGGAA	5.03	3.88	1.53	4.56	2.05	5.24	7.27	6.27	3.83	5.81
AATACAGGGTCACTTGGCCAGAGTAGGTACGAAT	6.52	5.13	1.39	4.27	1.54	5.49	5.84	5.4	2.24	4.19
ACTAATTGGTCAGCTGAGGTCACACACAATTCGG	3.46	3.25	2.59	3.68	1.15	4.06	2.17	2.77	1.23	1.88
ACTAGTTGGTCAGCTGAGGTCACACACAATTCGG	4.25	3.46	1.96	3.8	0.66	3.89	1.97	2.31	0.854	1.58
CGAACTAGGTCACCAGGAGAGTGAAGAGGTTGGA	3.86	2.33	-0.171	1.33	-0.287	4.87	8.26	6.73	4.58	6.24
CGAACTAGGTCAAAGGACAGTGGAAGGCGACGTA	3.72	2.62	-0.0912	1.47	-0.761	5.49	9.71	8.34	8.02	9.05
CTCGAAAGGTCGTGCTTAGGTGAGTATACCAAAC	4.83	3.99	0.372	3.46	0.121	4.98	2.86	4.3	1.12	2.98
CGAACTAGGTCACCAGTACAGTGAAGAGGTTGGA	3.77	2.35	0.174	1.82	0.0155	4.77	8.77	7.17	5.27	6.88
CGAACTAGGTCACCAGGACTGTGAAGAGGTTGGA	4.32	2.55	-0.155	1.59	-0.403	5.08	8.54	6.81	4.45	6.79
ATCGAAAGGTCGTCGAGGTGAGTATACACCGTTT	4.79	4.28	0.169	3.19	0.543	4.87	3.07	3.97	1.22	2.66
CGTCCAAGGTCAGTGAGGTCAGTGAATGCCGAGT	5.29	4.25	2.06	3.89	-0.0298	4.72	3.46	4.07	0.585	2.61
CGTCCAAGGTCAATGCTAGGTCACTGAAAGCATT	6.84	5.66	3.98	4.6	0.791	5.16	4.37	5.11	1.68	3.62
CCTTACGGGTCACGGGGTTATAGCACGACGAGCG	7.63	5.25	0.321	4.81	0.272	6.37	8.37	7.11	3.95	6.75
CCTACTGGGCCAAAGGACATTGATTCCAATGCTC	-0.0323	-0.0828	-0.295	-0.127	-0.465	2.62	5.82	6.75	5.26	7.73
TAGCCAAGGTCATTCAGGGGCCAGTATAGAAAGC	7.35	5.84	1.66	4.6	2.35	5.19	4.6	4.81	1.47	3.17
CGACCTAGGTCAAAGGACAGTGAAAGGCGACGTA	5.01	3.27	-0.141	2.32	-0.298	4.33	5.72	5.68	3.14	4.92
ACTAGTTGGTCACCTGAGGTCACACACAATTCGG	4.76	6.29	6.67	4.97	1.5	4.17	2.75	3.37	1.09	2.1
CGCACTAGGTCAAAGGACAGTGAAAGGCGACGTA	4.07	2.88	0.082	1.83	-0.151	5.48	10.1	8.55	8.13	8.98
ATATGGAGGTTAGGGTCATTCAGAAAGTAGGGAA	5.28	4.25	1.34	4.8	2.02	5.63	5.01	4.47	1.89	3.76
CAAACTAGGTCACAGAGGTCAACGTCCGTGCGTA	7.51	6.49	6.37	5.93	1.62	6.75	10.3	8.36	6.69	8.46
